Measured values from ChEMBL document CHEMBL4513216, “Probing the Open Global Health Chemical Diversity Library for Multistage-Active Starting Points for Next-Generation Antimalarials” (ACS Infect Dis, 2020).
About 2,700 (4%) of roughly 68,000 compounds showed an effect of 50% or more. This excerpt belongs to a sample that is enriched for strong results.

test system: Plasmodium berghei; experiment: Screen against P. berghei liver stage (PbLuc), transformed with Luciferase, at 2uM; type: functional, HepG2; conditions: tested at 2 uM

| SMILES | INHIBITION |
| --- | --- |
| Fc1cccc(-c2nc(CN3CCOC(Cn4cncn4)C3)co2)c1 (centres undefined) | 16.51% |
| Cn1cccc1CN(C(=O)Cc1cccs1)C1CC1 | 51.96% |
| CCc1nc(CCNS(=O)(=O)c2cccc(C(=O)N(C)CC)c2)cs1 | 34.18% |
| COC(=O)C1CCCN1C(=O)c1ccc(Br)cc1F (centres undefined) | 61.96% |
| CCn1nnc2c1C(COCCN(C)C)CN(S(=O)(=O)CC)C2 (centres undefined) | 29.19% |
| CCc1nc2ccccc2c(=O)n1CC1(O)CCN(C(=O)C2CC2)CC1 | 29.89% |
| Cc1ccccc1NC(=O)NCCn1nc(C(F)(F)F)n(C)c1=O | 16.54% |
| Cc1n[nH]c(C)c1C1CCCN1C(=O)c1cc(Br)c[nH]1 (centres undefined) | 56.21% |
| CC(O)CC(C)(C)CNC(=O)NCc1cccc(-n2cncn2)c1 (centres undefined) | 1.22% |
| Cc1ccc2c(c1)C1(CCNCC1)CC2NC1CC1 (centres undefined) | 13.67% |
| CCCc1nc(NCc2c(C)nn(CCC)c2C)c2cnn(C)c2n1 | 32.53% |
| O=C(CN1CCOC(Cn2cccn2)C1)NCc1ccccn1 (centres undefined) | -12.75% |
| CCOC(=O)C1CCCN(c2ccc(-c3nc(C)no3)cn2)C1 (centres undefined) | -9.62% |
| Cc1nc(NCCc2noc(C3CCCO3)n2)c2sccc2n1 (centres undefined) | 49.63% |
| COC(=O)CC(c1cccnc1)c1oc(C)cc(=O)c1O (centres undefined) | 24.02% |
| CC(C)C[C@H](N)COc1cccc(F)c1Oc1ccc(Cl)cc1 | 32.24% |
| FC(F)(F)c1nc(NC2CCCCC2)c2ccccc2n1 | 52.43% |
| NCc1cn(CC2CCCN(C(=O)CC3=CCCCC3)C2)nn1 (centres undefined) | 16.72% |
| Cc1nc(CN(C)C2CCN(CC3CCC3)C2)no1 (centres undefined) | 15.28% |
| Cc1cc(N(C)C)nc(N2CC(n3cccn3)C2)n1 | 35.46% |
| Cc1ccc2oc(=O)n(CC(=O)N3CCC4(CC3)CN(C)C(=O)O4)c2c1 | -55.13% |
| CN(Cc1ccccc1F)Cc1cc2c(cc1Br)OCCO2 | 12.68% |
| Nc1nc(NCCc2[nH]nc3c2CCCC3)cc(N2CCOCC2)n1 | 67.28% |
| Cc1ccc2[nH]c(=O)cc(C(=O)N[C@@H]3C[C@@H](CO)N(C)C3)c2c1 | 10.75% |
| CCOc1ncccc1C(=O)N1CCC(Nc2ccc(C)nn2)CC1 | -23.94% |
| Cc1ccc(C2NC(=O)c3cc(C(C)C)sc3N2)cc1 (centres undefined) | 46.98% |
| Fc1cccnc1Oc1cc(F)c(CN2CCCC2)c(Cl)c1 | -42.73% |
| CN(C)CCNC(=O)CCn1ncc2c(Cl)cccc21 | 19.92% |
| CN1CC2(CCN(C(=O)c3ccc4nonc4c3)CC2)CC1=O | 10.02% |
